# Compound activity (PubChem BioAssay)
# SW480 rerep: DNA re-replication induction in SW480 cells. SW480 DNA re-replication, Hoechst DNA content imaging, 48 h. Potency, µM (top dose mostly 46.1 µM), actives largely listed as activators. hit rate 1.8% among 340,000. AID 624297; also: nearly all actives have a fitted effect of over 55% in size
#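 Cells (250 per well) received 23 nL compound or DMSO by pin tool and were kept 48 hr at 37 C, 5% CO2. Nuclei were then stained with Hoechst for 40 min and scanned for DNA content.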
# IL-1B inflam inh: inflammasome signaling inhibition, IL-1 beta readout. THP-1 LPS/ATP IL-1B secretion, AlphaLISA, 16 h; active compounds read low. activity change, % at 57.5 µM. hit rate 4.7% among 360,000; in the data active = activity change below about -50%; inconclusive = mostly about -30% to -49%
#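 THP-1 cells pretreated 1 hr with compounds (up to 57.5 uM final), then stimulated with LPS (250 ng/mL final) plus ATP (1.25 mM final); secreted IL-1B measured by AlphaLISA after 16 hr, decreased signal indicating inhibition.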
# RORg inh: blocks mouse ROR gamma transcriptional activity | Potency, µM (series often up to 53.6 µM), hits mostly inhibitors | AID 2551 | hit rate 5.4% among 310,000 | Drosophila S2 Gal4-RORgamma UAS-luciferase reporter, 20 h; also: nearly all actives have a fitted effect of over 60% in size
# Target sequence (P51450 whole entry, looked up, the tested form may be a part): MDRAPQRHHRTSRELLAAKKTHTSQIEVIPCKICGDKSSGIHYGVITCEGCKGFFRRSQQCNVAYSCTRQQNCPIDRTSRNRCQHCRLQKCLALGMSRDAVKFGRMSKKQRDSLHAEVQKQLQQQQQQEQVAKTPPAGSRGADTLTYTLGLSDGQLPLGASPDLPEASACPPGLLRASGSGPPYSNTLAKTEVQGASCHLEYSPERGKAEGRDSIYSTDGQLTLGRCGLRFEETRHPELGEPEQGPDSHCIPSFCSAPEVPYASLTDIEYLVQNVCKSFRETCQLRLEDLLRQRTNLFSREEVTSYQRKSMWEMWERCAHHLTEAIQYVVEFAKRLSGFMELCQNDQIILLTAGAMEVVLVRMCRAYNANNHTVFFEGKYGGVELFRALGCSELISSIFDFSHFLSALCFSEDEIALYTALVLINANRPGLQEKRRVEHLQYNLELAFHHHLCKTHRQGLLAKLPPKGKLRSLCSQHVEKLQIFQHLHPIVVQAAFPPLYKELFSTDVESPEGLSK
#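 Luciferase reporter read in Schneider cells carrying Gal4-RORγ (mouse) and UAS-Photinus luciferase; cells given compound 1 h before 700 uM copper sulfate induction, then incubated 20 h at ambient temperature.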
# MCF10A rerep: induces DNA re-replication in MCF 10a normal breast cells. hit rate 2.9% among 350,000. Potency, µM (doses to about 46.1 µM), most hits filed as activators. MCF 10A DNA re-replication, Hoechst nuclear intensity, 48 h; also: nearly all actives have a fitted effect of over 50% in size
# Gal4-VP16 FLuc: Gal4-VP16 reporter inhibition counter-screen; Drosophila S2 Gal4-VP16 UAS-luciferase, luminescence, 20 h; Potency, µM (top dose mostly 53.6 µM), actives largely listed as inhibitors; hit rate 3.5% among 310,000; AID 2546;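 also: Gal4-VP16 expression switched on by copper sulfate through the metallothionein promoter; nearly all actives have a fitted effect of over 50% in size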
# Numbers stand for hits; n = inactive; u = inconclusive; x = no result given. Hits are enriched below; roughly 11% of the tested compounds scored in any of these assays. Unless noted, calls follow the shape of the dose curve; as a rule, active = well fitted curve in the direction sought with a large enough effect; inconclusive = small, poorly fitted or top-dose-only effect, or another doubt; inactive = no such curve, though single readings can be large; an effect the other way counts as inactive or inconclusive.
SMILES,SW480 rerep,IL-1B inflam inh,RORg inh,MCF10A rerep,Gal4-VP16 FLuc
CCCCCCn1c(N)c(C(=O)NCCN2CCOCC2)c2nc3ccccc3nc21,20.6µM,-73.2,u,0.82µM,u
C[C@H]1CC[C@@H]2[C@@H](C)[C@H]3[C@H](C[C@H]4[C@@H]5CC=C6CC(O[C@@H]7O[C@H](CO)[C@H](O)[C@H](O[C@@H]8O[C@H](CO)[C@@H](O)[C@H](O)[C@H]8O)[C@H]7O[C@H]7O[C@@H](C)[C@H](O)[C@@H](O)[C@H]7O)CC[C@]6(C)[C@H]5CC[C@]34C)N2C1 (some centres undefined),u,x,n,n,n
CC(=O)Nc1ccc(S(=O)(=O)N2CCSC2c2ccc(C)cc2)cc1 (centres undefined),n,n,n,u,n
CC(C)CN1CC2(CCN(C(=O)c3ccncc3)CC2)C1,x,x,n,x,n
CCOC(=O)[C@]12Cc3cc(C)ccc3[C@H]1N(C(C)C)C(=O)c1ccccc12,x,-113.1,x,x,x
OC(c1ccccc1)(c1ccc(Cl)cc1)C1CN2CCC1CC2 (centres undefined),u,-70,u,u,n
COc1cc(C)c(C(=O)CC(=O)c2c(C)cc(OC)cc2C)c(C)c1,16.4µM,n,x,16.4µM,x
COc1ccc(C(=O)NC(=S)N2C[C@H]3C[C@H](C2)c2cccc(=O)n2C3)cc1OC,n,n,n,n,n
CCOC(=O)[C@]12Cc3ccccc3[C@H]1N(Cc1ccccc1)C(=O)c1ccccc12,n,n,x,n,x
CCC(=O)CCCCC[C@@H]1NC(=O)[C@H]2CCCCN2C(=O)[C@H]([C@@H](C)CC)NC(=O)[C@H](Cc2cn(OC)c3ccccc23)NC1=O,x,x,n,x,n
CCCOc1ccc(C(=O)NC(=S)N2C[C@H]3C[C@H](C2)c2cccc(=O)n2C3)cc1,n,n,8.9µM,n,u
COC(=O)C1=C(c2ccccc2OCc2ccccc2)C[C@@H]2CC[C@H]1N2C(=O)NCCOc1ccc(OC)cc1,u,n,x,6.51µM,x
Cc1nn(C)c(C)c1C1C(C#N)=C(N)Oc2n[nH]c(C)c21 (centres undefined),n,n,n,u,n
Cc1oc(-c2ccccc2)nc1CN1C(=O)C(C)N=C(c2ccccc2F)c2cc(Cl)ccc21 (centres undefined),n,n,13µM,u,n
CC(C)C[C@H](NC(=O)[C@H](CC(C)C)NC(=O)[C@H](Cc1ccccc1)NC(=O)[C@@H](N)Cc1ccc(O)cc1)C(=O)N[C@@H](CCCN=C(N)N)C(=O)N[C@@H](CC(N)=O)C(=O)N1CCC[C@H]1C(=O)O,x,x,n,x,n
CN(C)c1ccc([N+](=O)[O-])c([N+](=O)[O-])c1,n,-59,x,n,x
CCCCCCCC(=O)Cl,x,x,n,x,n
Cc1nn(Cc2ccccc2)c(C)c1C(=O)NCc1ccccc1,n,n,n,n,n
COc1ccc(S(=O)(=O)N2c3ccc(F)cc3CCC2C)cc1 (centres undefined),u,n,x,0.92µM,x
CCCCCn1c(N)c(C(=O)NCCN2CCOCC2)c2nc3ccccc3nc21,2.91µM,-58.4,n,u,n
COCC(C)OC(=O)c1c(N)n(Cc2ccco2)c2nc3ccccc3nc12 (centres undefined),n,n,u,n,n
Nc1c(C(=O)NCc2ccco2)c2nc3ccccc3nc2n1CCN1CCOCC1,5.2µM,n,n,16µM,n
CC[C@@]1(O)C(=O)OCc2c1cc1n(c2=O)Cc2cc3c(O)cccc3nc2-1,x,x,0.35µM,x,u
C[C@@H]1C[C@H]2OC(=O)C3(CO3)[C@H]2[C@H](O)[C@]2(C)C(=O)C3OC3[C@@H]12 (some centres undefined),x,x,10µM,x,u
COC(=O)C1=C(c2ccccc2OCc2ccccc2)C[C@@H]2CC[C@H]1N2C(=O)NCc1ccc([N+](=O)[O-])cc1,n,-52.6,x,n,x
CCCCCCC(=O)O[C@H]1CC[C@H]2[C@@H]3CCC4CC(=O)C=C(C)[C@]4(C)[C@H]3CC[C@]12C (some centres undefined),u,x,n,n,n
CCOC(=O)C1=C(NC(=S)NC(=O)c2ccccc2)c2ccccc2CC12CCCC2,u,u,3.2µM,12µM,4.5µM
CCOP(=O)(CCP(=O)(OCC)OCC)OCC.C[CH2][Sn]([Cl])([Cl])[CH2]C,u,-99.9,x,u,x
CN(C(=O)Cc1ccc(Cl)c(Cl)c1)[C@H](CN1CCCC1)c1ccccc1,x,x,n,x,n
